In PubChem BioAssay one finds growth inhibition, inhibition and outcome data, which are given here for 20 compounds.

Values without a mark were called inactive. For some of these results: Entries with a potency or affinity are not part of this list. Activity calls are given as the source filed them. Unless noted, the rule behind the calls is not given here.

The nature of assay [1]: antimalarial activity against Dd2 strain (AID 2302;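 active = growth inhibition above 50% at the single 2 µM test dose, taken to imply half-maximal potency below 2 µM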;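 note: 0% = DMSO untreated growth and 100% = chloroquine plus artemisinin killed control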). To be noted: P. falciparum Dd2 in RBCs, LDH growth readout, 72 h; at 2 µM; active compounds read high.
Assay [2] is described as follows: human hepatoma cell viability loss – ATP luminescence, cytotoxicity control for P. falciparum antimalarial project, primary screen (AID 2303;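 active = inhibition above 50%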;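 note: 0% = DMSO wells and 100% = digitonin-killed cells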). As to conditions: HepG2 viability, 24-48 h, at 10 µM, active compounds read high.
Assay [3] deals with L-lactate dehydrogenase (Plasmodium falciparum (isolate CDC / Honduras)) (UniProt Q27743). As to the kind of experiment: PfLDH activity inhibition – cell lysate, 3D7 strain, counter-screen for P. falciparum growth inhibition project (AID 2304).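 Note: 0% = vehicle and 100% = reference inhibitor.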 As to conditions: P. falciparum 3D7 crude extract, LDH APAD/NBT absorbance; at 2 µM; active compounds read high. (The purpose of a counterscreen is to sort out artefacts and off-target activity.)

Assay [4] is described as follows: inhibition of 3D7 malaria parasite growth – strain 3D7 (AID 2306).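 Note: 0% = DMSO wells and 100% = chloroquine plus artemisinin control wells.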 As to conditions: P. falciparum 3D7 erythrocytic growth, LDH absorbance, 72 h; at 2 µM; active compounds read high.
The target in assay [5] is Calcium-dependent protein kinase 1 (Plasmodium falciparum (isolate 3D7)) (UniProt P62344). As to the kind of experiment: PfCDPK1 kinase inhibitors, biochemical, TCAMS library (AID 1159585; cut-off not given, nearly all actives have IC50 up to about 0.98 µM;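 note: inhibitors leave more ATP so luminescence rises with inhibition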). To be noted: recombinant PfCDPK1, Kinase-Glo ATP depletion luminescence. For orientation: In Kinase-Glo more light means more ATP remaining.
Assay [6] concerns the target Plasmodium falciparum protein kinase 6 (PK6, PF3D7_1337100) (UniProt Q8IDW1). Kind of assay: PfPK6 kinase inhibitors, biochemical, TCAMS library (AID 1159586). As to conditions: recombinant PfPK6, Kinase-Glo ATP depletion luminescence.
For assay [7], the target named is Protein kinase 7 (PK7), Plasmodium falciparum 3D7 (PF3D7_0213400) (UniProt Q7YTF7). Kind of assay: inhibition of Plasmodium PK7 catalytic activity – biochemical, TCAMS antimalarial set, Kinase-Glo luminescence (AID 1159587). As to conditions: recombinant PfPK7, Kinase-Glo ATP depletion luminescence.
For assay [8], the target named is Calcium-dependent protein kinase 4 (Plasmodium falciparum (isolate 3D7)) (UniProt Q8IBS5). Kind of assay: PfCDPK4 kinase inhibitors, biochemical, TCAMS library (AID 1159588; cut-off not given, nearly all actives have IC50 up to about 0.91 µM). To be noted: recombinant PfCDPK4, Kinase-Glo ATP depletion luminescence.
Chain of Calcium-dependent protein kinase 4 (Plasmodium falciparum (isolate 3D7)) (Q8IBS5 whole entry, looked up): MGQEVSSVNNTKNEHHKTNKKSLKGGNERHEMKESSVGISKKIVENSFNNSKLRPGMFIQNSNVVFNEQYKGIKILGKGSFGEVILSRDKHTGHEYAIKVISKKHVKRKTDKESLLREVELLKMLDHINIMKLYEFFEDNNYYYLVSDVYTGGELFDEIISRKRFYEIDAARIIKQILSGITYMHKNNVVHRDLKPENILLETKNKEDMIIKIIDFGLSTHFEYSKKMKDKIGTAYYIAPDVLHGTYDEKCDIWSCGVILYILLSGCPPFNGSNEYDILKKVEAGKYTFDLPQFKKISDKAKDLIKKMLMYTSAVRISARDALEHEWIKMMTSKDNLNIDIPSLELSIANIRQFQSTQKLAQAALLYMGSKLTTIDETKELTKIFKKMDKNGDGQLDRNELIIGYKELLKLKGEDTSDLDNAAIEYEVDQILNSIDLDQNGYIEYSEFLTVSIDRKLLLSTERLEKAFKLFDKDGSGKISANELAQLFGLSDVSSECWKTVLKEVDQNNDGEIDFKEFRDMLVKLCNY

Chain of Plasmodium falciparum protein kinase 6 (PK6, PF3D7_1337100) (Q8IDW1 1-305): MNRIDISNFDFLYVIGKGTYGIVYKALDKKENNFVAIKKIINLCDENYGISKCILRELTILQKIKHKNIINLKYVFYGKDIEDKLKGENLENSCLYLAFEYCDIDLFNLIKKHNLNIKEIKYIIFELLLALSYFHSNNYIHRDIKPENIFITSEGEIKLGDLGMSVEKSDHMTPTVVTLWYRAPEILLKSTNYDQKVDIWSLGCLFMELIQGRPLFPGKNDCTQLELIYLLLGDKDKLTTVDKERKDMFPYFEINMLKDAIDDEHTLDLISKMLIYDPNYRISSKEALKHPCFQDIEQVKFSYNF
Chain of Protein kinase 7 (PK7), Plasmodium falciparum 3D7 (PF3D7_0213400) (Q7YTF7 1-343): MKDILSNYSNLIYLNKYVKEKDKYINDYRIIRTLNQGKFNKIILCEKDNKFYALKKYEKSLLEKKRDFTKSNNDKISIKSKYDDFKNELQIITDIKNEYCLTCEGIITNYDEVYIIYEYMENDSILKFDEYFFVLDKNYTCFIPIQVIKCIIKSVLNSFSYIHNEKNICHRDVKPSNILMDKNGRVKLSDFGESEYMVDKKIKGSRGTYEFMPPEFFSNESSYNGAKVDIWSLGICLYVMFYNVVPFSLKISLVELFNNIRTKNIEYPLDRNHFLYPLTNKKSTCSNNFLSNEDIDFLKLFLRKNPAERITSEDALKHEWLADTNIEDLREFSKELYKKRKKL
Chain of Calcium-dependent protein kinase 1 (Plasmodium falciparum (isolate 3D7)) (P62344 whole entry, looked up): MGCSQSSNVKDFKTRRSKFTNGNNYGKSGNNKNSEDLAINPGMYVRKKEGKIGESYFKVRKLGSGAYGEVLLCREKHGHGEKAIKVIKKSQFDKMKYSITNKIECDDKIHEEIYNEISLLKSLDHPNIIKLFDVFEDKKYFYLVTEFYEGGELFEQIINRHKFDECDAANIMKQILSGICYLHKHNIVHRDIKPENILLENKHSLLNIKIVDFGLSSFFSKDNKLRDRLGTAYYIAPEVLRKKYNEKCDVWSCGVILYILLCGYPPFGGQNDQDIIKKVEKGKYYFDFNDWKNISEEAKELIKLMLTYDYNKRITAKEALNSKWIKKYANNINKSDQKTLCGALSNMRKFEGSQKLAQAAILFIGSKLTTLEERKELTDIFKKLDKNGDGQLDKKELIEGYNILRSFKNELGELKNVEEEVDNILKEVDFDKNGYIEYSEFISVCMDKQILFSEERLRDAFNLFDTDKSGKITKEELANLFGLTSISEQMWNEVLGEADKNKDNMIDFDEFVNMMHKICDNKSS
Chain of L-lactate dehydrogenase (Plasmodium falciparum (isolate CDC / Honduras)) (Q27743 whole entry, looked up): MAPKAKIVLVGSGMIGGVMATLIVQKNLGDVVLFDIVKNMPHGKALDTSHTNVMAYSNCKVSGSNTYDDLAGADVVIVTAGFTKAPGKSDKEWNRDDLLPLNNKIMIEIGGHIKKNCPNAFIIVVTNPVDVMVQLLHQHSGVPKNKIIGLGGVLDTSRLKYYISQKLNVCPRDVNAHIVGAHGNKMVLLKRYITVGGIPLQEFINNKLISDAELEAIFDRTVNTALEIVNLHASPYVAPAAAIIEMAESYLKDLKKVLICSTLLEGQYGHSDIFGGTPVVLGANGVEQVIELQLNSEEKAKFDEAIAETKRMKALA

In the case of `CC(=O)Nc1ccc(C(=O)N2CCN(c3ccnc4cc(Cl)ccc34)CC2)cc1`, the growth inhibition in assay [1] is 43%; in assay [4], 93% (active). In addition, the figures for the inhibition in assay [2] and in assay [3] were 2% and -5%, respectively. Further, the outcome in assay [5], in assay [6], in assay [7] and in assay [8] was inactive.
Regarding `Cc1ccc(O)cc1Nc1ccnc2ccc(C(C)(C)C)cc12`, the growth inhibition in assay [1] and in assay [4] was 100% (active) in each case. Further, the inhibition in assay [2] was 6%; in assay [3], 3%. Further, the result in assay [5], in assay [6], in assay [7] and in assay [8] was inactive.
As to `CC(C)CN(Cc1c(O)ccc2[nH]c(-c3ccc(F)cc3F)nc12)CC(C)C`, the growth inhibition in assay [1] is 92% (active); in assay [4], 98% (active). The inhibition in assay [2] was 11%; in assay [3] it was -2%. In addition, the outcome in assay [5], in assay [6], in assay [7] and in assay [8] was inactive.
As to `CC(=O)Nc1cc(C(=O)Nc2cccc(-c3cccc(-c4nc5c(C)cccc5[nH]4)c3)c2)ccc1C`, the growth inhibition is 62% (active) in assay [1] and 100% (active) in assay [4]. In addition, the inhibition in assay [2] was 25%; in assay [3], 1%. The outcome in assay [5], in assay [6], in assay [7] and in assay [8] was inactive.
Turning to `COCCOc1cc(C)c(C2CCN(CCCCNC(=O)c3ccc(NC(=O)c4ccc(Cl)cc4)cc3)CC2)cc1C`, the growth inhibition in assay [1] is 30%; in assay [4], 88% (active). For the same compound, the inhibition in assay [2] was 15%; in assay [3], -2%. Further, the result in assay [5], in assay [6], in assay [7] and in assay [8] was inactive.
In the case of `Fc1ccc(Nc2ccnc3cc(-c4cccc(CNCCN5CCOCC5)c4)ccc23)c(Cl)c1`, the growth inhibition in assay [1] was 99% (active); in assay [4] it was 100% (active). The inhibition in assay [2] was 26%; in assay [3], -1%. Also, the result in assay [5], in assay [6], in assay [7] and in assay [8] was inactive.
Take `Cc1cc(Nc2ccc(C)c(C)c2)n2nc(C)nc2n1`: the values for the growth inhibition in assay [1] and in assay [4] were 45% and 95% (active), respectively. For the same compound, the inhibition in assay [2] was 10%; in assay [3] it was -5%. In addition, the outcome in assay [5], in assay [6], in assay [7] and in assay [8] was inactive.
With `Oc1ccc(Nc2nc(NCC3CCCO3)c3ccccc3n2)cc1` (stereo not given), the growth inhibition in assay [1] is 57% (active); in assay [4] it was 103% (active). In addition, the inhibition in assay [2] was 7%; in assay [3] it was 4%. The outcome in assay [5], in assay [6], in assay [7] and in assay [8] was inactive.
Consider `Cc1cc(NCCC(=O)NCCOc2ccccc2)nc(Nc2ccccc2)n1`, for which the growth inhibition in assay [1] was 55% (active); in assay [4], 94% (active). Further, the inhibition is 26% in assay [2] and -1% in assay [3]. In addition, the result in assay [5], in assay [6], in assay [7] and in assay [8] was inactive.
For `CCCc1ccc(C(=O)N2[C@@H](c3nccs3)[C@@H](C(N)=O)C[C@@]2(CC(C)C)C(=O)O)cc1`, the growth inhibition in assay [1] was 80% (active); in assay [4] it was 94% (active). The inhibition in assay [2] is 16%; in assay [3], 1%. For the same compound, the result in assay [5], in assay [6], in assay [7] and in assay [8] was inactive.
As for `CCC(C)c1ccc(NC(=O)Nc2ccc(Cn3ncc(N4CCCNCC4)c(Cl)c3=O)cc2)cc1` (stereo not given), the growth inhibition was 31% in assay [1] and 83% (active) in assay [4]. In addition, the inhibition in assay [2] was -6%; in assay [3], -2%. Besides, the result in assay [5], in assay [6], in assay [7] and in assay [8] was inactive.
In the case of `COc1cccc(NC(=O)NC2CCN(c3ccnc(Nc4cc(OC)c(OC)c(OC)c4)n3)C2)c1` (stereo not given), the values for the growth inhibition in assay [1] and in assay [4] were 57% (active) and 95% (active), respectively. Further, the inhibition in assay [2] was 8%; in assay [3] it was -2%. The result in assay [5], in assay [6], in assay [7] and in assay [8] was inactive.
As to `CCC(=O)c1c(C)n(-c2ncnc3c2nc(C)n3-c2ccc(C)cc2C)c2ccccc12`, the growth inhibition in assay [1] is 78% (active); in assay [4], 96% (active). The results for the inhibition in assay [2] and in assay [3] were -16% and -2%, respectively. Further, the outcome in assay [5], in assay [6], in assay [7] and in assay [8] was inactive.
`CCn1c(Cc2ccccc2)nnc1SCC(=O)N1c2ccccc2Sc2ccccc21`: the growth inhibition in assay [1] was 96% (active); in assay [4] it was 99% (active). Moreover, the values for the inhibition in assay [2] and in assay [3] were -8% and -1%, respectively. Moreover, the outcome in assay [5], in assay [6], in assay [7] and in assay [8] was inactive.
`CCCCOc1c(CNCCCCCCNCc2ccc3ccccc3c2OCCCC)ccc2ccccc12`: the results for the growth inhibition in assay [1] and in assay [4] were 89% (active) and 96% (active), respectively. Besides, the inhibition in assay [2] was 99% (active); in assay [3], 7%. The outcome in assay [5], in assay [6], in assay [7] and in assay [8] was inactive.
With `c1ccc(OCCOc2ccc(Nc3ccnc4cc5ccccc5cc34)cc2)cc1`, the growth inhibition in assay [1] is 96% (active); in assay [4], 102% (active). Further, the inhibition in assay [2] is 44%; in assay [3], 7%. In addition, the outcome in assay [5], in assay [6], in assay [7] and in assay [8] was inactive.
For the compound `CCN1CCN(c2cc(C)c3cc(NC(=O)c4ccc(N(CC)CC)cc4)ccc3n2)CC1`, the growth inhibition in assay [1] is 41%; in assay [4], 95% (active). Also, the inhibition is 38% in assay [2] and 1% in assay [3]. Also, the outcome in assay [5], in assay [6], in assay [7] and in assay [8] was inactive.
With `COc1ccc(NC(=O)[C@H](Cc2ccccc2)Nc2cc(C)nc(NCCc3cccnc3)n2)cc1`, the growth inhibition is 5% in assay [1] and 98% (active) in assay [4]. The inhibition in assay [2] is 11%; in assay [3], -4%. Besides, the outcome in assay [5], in assay [6], in assay [7] and in assay [8] was inactive.
As for `CCCCCOc1ccc(C=NNc2nc(-c3ccccc3)cc(=O)[nH]2)cc1`, the values for the growth inhibition in assay [1] and in assay [4] were 86% (active) and 88% (active), respectively. Further, the figures for the inhibition in assay [2] and in assay [3] were 0% and -2%, respectively. Moreover, the result in assay [5], in assay [6], in assay [7] and in assay [8] was inactive.
Regarding `CCNc1cc(C(=O)N[C@@H](Cc2ccccc2)[C@H](O)CNC(C)(C)c2cccc(OC)c2)cc(N2CCCC2=O)c1`, the growth inhibition was 99% (active) in assay [1] and 100% (active) in assay [4]. Moreover, the inhibition in assay [2] was -3%; in assay [3], -6%. In addition, the outcome in assay [5], in assay [6], in assay [7] and in assay [8] was inactive.

For orientation: inhibition means the relative decrease from the control value, in per cent.
